{"source": "PubChem BioAssay AID1845226", "about": "(National Center for Advancing Translational Sciences (NCATS), 2023)", "note": "Inconclusive results are not listed. Where a call stands in place of a potency, no number is given. Activity calls are given as the source filed them. Calls follow the shape of the dose curve; as a rule, active = well fitted inhibition curve with a large enough effect; inconclusive = small, poorly fitted or top-dose-only effect; inactive = no such curve, though single readings can be large or run the other way. Potency is read from the fitted curve at half-maximal effect.", "data": [{"experiment": "Confirmatory fluorescence-based thiol-reactive (MSTI) qHTS assay for identification of artifact compounds", "details": "MSTI thiol-reactivity probe, 1 h; series mostly up to 39.2 µM", "how_it_was_run": "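MSTI 4 uM final, PBS pH 7.4 + 2% DMSO; 1 h RT, dark; Ex/Em 525/598 nm; % inhibition vs Acetyl-MSTI (0%) and MSTI (100%), 4-parameter Hill fit.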", "values": [{"molecule": "CC(C)=CCC/C(C)=C/C=O", "Potency": "inactive"}, {"molecule": "Cc1sc2ncn(CC(=O)N3CCN(c4ccccc4)CC3)c(=O)c2c1S(=O)(=O)N1CCC(C)CC1", "Potency": "inactive"}, {"molecule": "Cc1ccc(OCCn2c(CCNC(=O)OC(C)(C)C)nc3ccccc32)cc1", "Potency": "inactive"}, {"molecule": "O=C(O)c1ccccc1[N+](=O)[O-]", "Potency": "inactive"}, {"molecule": "Cc1nn(C(=O)COc2ccccc2Br)c(C)c1Sc1ccccc1", "Potency": "inactive"}, {"molecule": "COC(=O)c1cc(NC(=O)c2ccc3c(c2)NC(=O)c2ccccc2S3)cc(C(=O)OC)c1", "Potency": "inactive"}, {"molecule": "O=C(NCCN1CCCCC1)c1ccc(Cn2c(SCc3ccc(F)cc3)nc3cccnc32)cc1", "Potency": "inactive"}, {"molecule": "COc1ccc(C2C(C(=O)Nc3ccccc3)=C(C)Nc3c(C(=O)Nc4ccccc4)cnn32)cc1", "note": "(configuration not stated)", "Potency": "inactive"}, {"molecule": "Cc1cc(N[S+](=O)([O-])c2ccc(NC(=O)Cc3ccc(Cl)nc3)cc2)no1", "Potency": "inactive"}, {"molecule": "COc1ccc(-c2oc3cc(O[C@@H]4OC(CO)C(O)C(O)C4O)c(OC)c(O)c3c(=O)c2OC)cc1O", "note": "(some centres not stated)", "Potency": "inactive"}, {"molecule": "CC(=O)O[C@H]1C[C@@H]2CC[C@@H]3[C@H](CC[C@@]4(C)[C@H]3C[C@H](N3CC[N+](C)(C)CC3)[C@@H]4OC(C)=O)[C@@]2(C)C[C@@H]1N1CC[N+](C)(C)CC1", "Potency": "inactive"}, {"molecule": "COC(=O)c1c(NC(=O)COc2ccc(C(C)C)cc2)sc2c1CCCC2", "Potency": "inactive"}, {"molecule": "Cn1cc(CN(C(=O)Nc2ccc(Cl)c(Cl)c2)C2CCCCC2)c2ccccc21", "Potency": "inactive"}, {"molecule": "Clc1ccc(CNc2cc(-c3ccc4c(c3)OCO4)ncn2)cc1", "Potency": "inactive"}, {"molecule": "O=C(/C=C/c1ccc(O)cc1)OC[C@H]1O[C@@H](Oc2c(-c3ccc(O)cc3)oc3cc(O)cc(O)c3c2=O)[C@H](O)[C@@H](O)[C@@H]1O", "Potency": "inactive"}, {"molecule": "Cc1ccc(NC(=O)CC2Nc3cccc4cccc(c34)NC2=O)cc1", "note": "(configuration not stated)", "Potency": "1540 nM (active)"}, {"molecule": "CCCN(C(=O)Cc1c(C(=O)O)[nH]c2ccc(Cl)cc12)c1ccc(OCC)cc1", "Potency": "inactive"}]}]}
